This is an account of results in PubChem BioAssay (Tox21).

Records with an inconclusive call do not appear. Entries that show only a call come without a potency. A number with no mark means an inactive call. The source made the active and inactive calls. Unless noted, calls come from the whole dose curve; as a rule, active = well fitted cell-killing curve with a large enough effect in the repeat runs; inconclusive = weak or mixed curves, or effect the other way; inactive = no such curve, though single readings can be large or run the other way.
Note: nearly all actives have a fitted effect of over 50% in size.

One experiment in a line: qHTS assay to identify small molecule agonists of the endoplasmic reticulum stress response signaling pathway - cell viability counter screen (AID 1159517; calls by dose curve;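 note: HeLa cells carrying an ER stress response element beta-lactamase reporter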). The following applies: ESRE-bla HeLa viability, CellTiter-Glo luminescence, 5 h; series mostly up to 61 µM. Put shortly:
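HeLa cells carrying an ESRE-driven beta-lactamase reporter receive compound for 5 hr at 37 C. Cell viability is then gauged with CellTiter-Glo by luminescence, 30 min at room temperature.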
For `O=C1Nc2ccc([N+](=O)[O-])cc2C1=O`, the compound was classed as inactive.
As for `O=C1CCN(c2ccccc2)N1`, the call was inactive.
Still for that read-out and setting: the entry for `C[C@@H](N)C(=O)O` is “inactive”; for `CCc1cc(Cl)c(OC)c(C(=O)NC[C@@H]2CCCN2CC)c1O` it is “inactive”.
As for `CC1(O)CSC(C)(O)CS1` (stereo unspecified), the compound was called inactive.
Still for that read-out and setting: the entry for `Cc1cc2nc(N)sc2cc1C` is “inactive”; for `Cc1nc(N)nc(N)c1-c1ccc(Cl)c(Cl)c1` it is “inactive”; for `Cc1c(-c2ccccc2)oc2c(C(=O)OCCN3CCCCC3)cccc2c1=O` it is “inactive”.
As to `COc1ccc(Nc2ccc(OC)cc2)cc1`, the compound was classed as inactive.
On the same count and under the same terms, the entry for `CCCCCCCOC(=O)CCC` is “inactive”; for `CCCCCCCCCCCCCCCCOP(=O)([O-])OCC[N+](C)(C)C` it is “inactive”.
On to `CCCCCCOc1ccc(N)cc1`, for which the call was inactive.
Same read-out and setting: the result for `CC(C)c1ccccc1` reads “inactive”.
On to `Cc1nc(-c2ccccn2)ncc1C(=O)Nn1cc(C)c2cc(F)ccc21`, for which the compound was called inactive.
Consider `CN1CCN(C2=Nc3cc(F)ccc3Cc3ccccc32)CC1`, for which the outcome was inactive.
Same read-out and setting: the result for `Cc1cccc(C)c1NC(=O)CN1CCCCCC1` reads “inactive”; that for `O=C(CC(=O)C(F)(F)F)c1ccccc1`, “inactive”.
Same read-out and setting: the result for `O=Cc1ccc(O)c(O)c1O` reads “inactive”; that for `CC(C)C[C@H](NC(=O)OCC1c2ccccc2-c2ccccc21)C(=O)O`, “inactive”; that for `CCCCNc1ccc(C(=O)OCCN(CC)CC)cc1`, “inactive”.
On the same count and under the same terms, the entry for `CCCCCCCCCC#N` is “inactive”; for `CN1CCC[C@@H]1Cc1c[nH]c2ccc(CCS(=O)(=O)c3ccccc3)cc12` it is “inactive”; for `Cc1ccc(C(C)C)cc1O` it is “inactive”.
On to `CC(=O)Oc1cc(C(C)C)c(OCCN(C)C)cc1C`, for which the call was inactive.
Consider `CCCCCCCCc1ccc(S(=O)(=O)O)cc1`, for which the call was inactive.
Regarding `C[C@]12CCC(=O)C=C1CC[C@@H]1[C@@H]2CC[C@@]2(C)[C@H]1CC[C@]2(O)C(=O)CO`, the compound was called inactive.
Turning to `CC(C)=CCC[C@](C)(O)[C@@H]1CC=C(C)CC1`, the compound was classed as inactive.
The same measure, in the same setting: the entry for `OCc1c2ccccc2cc2ccccc12` is “inactive”; for `CCOc1ccccc1N` it is “inactive”; for `C[C@]12C(=O)OC(=O)[C@H]1[C@H]1C=C[C@@H]2C1` it is “inactive”.
Regarding `COC(=O)c1ccc2cc(C(=O)OC)ccc2c1`, the call was inactive.
As for `NC(Cc1ccc(F)cc1)C(=O)O` (stereo unspecified), the activity change, negative = cytotoxicity was 0.188% [at 6.95 µM].
Consider `CC1=C2[C@H](/C=C(\C)C(=O)O)CC[C@@H](C)[C@H]2CC1`, for which the result was inactive.
The same measure, in the same setting: the result for `CC1=NN(c2cc(Cl)c(S(=O)(=O)O)cc2Cl)C(=O)C1N=Nc1ccc(S(=O)(=O)O)cc1` (stereo unspecified) reads “inactive”; that for `O=c1[nH]cnc2c1ncn2[C@@H]1O[C@H](CO)[C@@H](O)[C@H]1O`, “inactive”; that for `Nc1ccc(Oc2ccc(N)c(N)c2)cc1`, “inactive”.
Same read-out and setting: the result for `NC/C=C/C(=O)O` reads “inactive”; that for `CCOC(=O)CS`, “inactive”.

Another experiment is described as follows: qHTS assay to identify small molecule antagonists of the retinoid-related orphan receptor gamma (ROR-gamma) signaling pathway - cell viability counter screen (AID 1159520). The following applies: Tet-on RORgamma CHO cells viability, ATP luminescence, 16 h; series mostly up to 92.4 µM. An outline of the steps:
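Cytotoxicity was read from cellular ATP (CellTiter-Glo luminescence) after 16 hr at 37 C with 1 uM doxycycline induction. The inducer was added 2 hr after compound transfer to Tet-on ROR gamma CHO cells.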
As for `O=C1Nc2ccc([N+](=O)[O-])cc2C1=O`, the Potency result was “inactive”.
Still for that read-out and setting: the entry for `O=C1CCN(c2ccccc2)N1` is “inactive”.
The same measure, in the same setting: the result for `C[C@@H](N)C(=O)O` reads “inactive”; that for `CCc1cc(Cl)c(OC)c(C(=O)NC[C@@H]2CCCN2CC)c1O`, “inactive”.
In the case of `CC1(O)CSC(C)(O)CS1` (stereo unspecified), the Potency result is “inactive”.
For `Cc1cc2nc(N)sc2cc1C`, the Potency result is “inactive”.
Turning to `Cc1nc(N)nc(N)c1-c1ccc(Cl)c(Cl)c1`, the Potency entry was “inactive”.
Take `Cc1c(-c2ccccc2)oc2c(C(=O)OCCN3CCCCC3)cccc2c1=O`: the Potency result is “inactive”.
Still for that read-out and setting: the result for `COc1ccc(Nc2ccc(OC)cc2)cc1` reads “inactive”.
Consider `CCCCCCCOC(=O)CCC`, for which the Potency entry is “inactive”.
Regarding `CCCCCCCCCCCCCCCCOP(=O)([O-])OCC[N+](C)(C)C`, the Potency result is “inactive”.
Still for that read-out and setting: the entry for `CCCCCCOc1ccc(N)cc1` is “inactive”.
Same read-out and setting: the result for `CC(C)c1ccccc1` reads “inactive”; that for `Cc1nc(-c2ccccn2)ncc1C(=O)Nn1cc(C)c2cc(F)ccc21`, “inactive”; that for `CN1CCN(C2=Nc3cc(F)ccc3Cc3ccccc32)CC1`, “inactive”.
Consider `Cc1cccc(C)c1NC(=O)CN1CCCCCC1`, for which the Potency entry was “inactive”.
Still for that read-out and setting: the entry for `O=C(CC(=O)C(F)(F)F)c1ccccc1` is “inactive”; for `O=Cc1ccc(O)c(O)c1O` it is “inactive”.
On to `CC(C)C[C@H](NC(=O)OCC1c2ccccc2-c2ccccc21)C(=O)O`, for which the Potency entry was “inactive”.
The same measure, in the same setting: the entry for `CCCCNc1ccc(C(=O)OCCN(CC)CC)cc1` is “inactive”; for `CCCCCCCCCC#N` it is “inactive”.
Still for that read-out and setting: the entry for `CN1CCC[C@@H]1Cc1c[nH]c2ccc(CCS(=O)(=O)c3ccccc3)cc12` is “inactive”; for `Cc1ccc(C(C)C)cc1O` it is “inactive”; for `CC(=O)Oc1cc(C(C)C)c(OCCN(C)C)cc1C` it is “inactive”.
As for `CCCCCCCCc1ccc(S(=O)(=O)O)cc1`, the Potency result was “inactive”.
In the case of `C[C@]12CCC(=O)C=C1CC[C@@H]1[C@@H]2CC[C@@]2(C)[C@H]1CC[C@]2(O)C(=O)CO`, the Potency result is “inactive”.
For `CC(C)=CCC[C@](C)(O)[C@@H]1CC=C(C)CC1`, the Potency result is “inactive”.
Turning to `OCc1c2ccccc2cc2ccccc12`, the Potency result was “inactive”.
On the same count and under the same terms, the result for `CCOc1ccccc1N` reads “inactive”.
As for `C[C@]12C(=O)OC(=O)[C@H]1[C@H]1C=C[C@@H]2C1`, the Potency entry was “inactive”.
As to `COC(=O)c1ccc2cc(C(=O)OC)ccc2c1`, the activity, negative = cytotoxicity is -0.583% [at 19 µM].
The same measure, in the same setting: the figure for `NC(Cc1ccc(F)cc1)C(=O)O` (stereo unspecified) is 9.21% [at 8.39 µM].
With `CC1=C2[C@H](/C=C(\C)C(=O)O)CC[C@@H](C)[C@H]2CC1`, the Potency entry is “inactive”.
`CC1=NN(c2cc(Cl)c(S(=O)(=O)O)cc2Cl)C(=O)C1N=Nc1ccc(S(=O)(=O)O)cc1` (stereo unspecified): the Potency entry is “inactive”.
Regarding `O=c1[nH]cnc2c1ncn2[C@@H]1O[C@H](CO)[C@@H](O)[C@H]1O`, the Potency result was “inactive”.
With `Nc1ccc(Oc2ccc(N)c(N)c2)cc1`, the Potency entry is “inactive”.
With `NC/C=C/C(=O)O`, the Potency result is “inactive”.
Turning to `CCOC(=O)CS`, the Potency entry is “inactive”.
